Tests used:
Experiment in all cases: log2 ratio of Biotin-Ahx-Ub-VS probe labelling (fragment/DMSO); higher = less target engagement (more negative = stronger competition), active = hit call of the paper (q ≤ 0.05, log2 ratio ≤ -1)
Details in all cases: compound concentration: 200 uM; treatment time: 3 h
[1] = target: T1, ALG13 (UniProt Q9NP73)
T1 sequence (whole entry): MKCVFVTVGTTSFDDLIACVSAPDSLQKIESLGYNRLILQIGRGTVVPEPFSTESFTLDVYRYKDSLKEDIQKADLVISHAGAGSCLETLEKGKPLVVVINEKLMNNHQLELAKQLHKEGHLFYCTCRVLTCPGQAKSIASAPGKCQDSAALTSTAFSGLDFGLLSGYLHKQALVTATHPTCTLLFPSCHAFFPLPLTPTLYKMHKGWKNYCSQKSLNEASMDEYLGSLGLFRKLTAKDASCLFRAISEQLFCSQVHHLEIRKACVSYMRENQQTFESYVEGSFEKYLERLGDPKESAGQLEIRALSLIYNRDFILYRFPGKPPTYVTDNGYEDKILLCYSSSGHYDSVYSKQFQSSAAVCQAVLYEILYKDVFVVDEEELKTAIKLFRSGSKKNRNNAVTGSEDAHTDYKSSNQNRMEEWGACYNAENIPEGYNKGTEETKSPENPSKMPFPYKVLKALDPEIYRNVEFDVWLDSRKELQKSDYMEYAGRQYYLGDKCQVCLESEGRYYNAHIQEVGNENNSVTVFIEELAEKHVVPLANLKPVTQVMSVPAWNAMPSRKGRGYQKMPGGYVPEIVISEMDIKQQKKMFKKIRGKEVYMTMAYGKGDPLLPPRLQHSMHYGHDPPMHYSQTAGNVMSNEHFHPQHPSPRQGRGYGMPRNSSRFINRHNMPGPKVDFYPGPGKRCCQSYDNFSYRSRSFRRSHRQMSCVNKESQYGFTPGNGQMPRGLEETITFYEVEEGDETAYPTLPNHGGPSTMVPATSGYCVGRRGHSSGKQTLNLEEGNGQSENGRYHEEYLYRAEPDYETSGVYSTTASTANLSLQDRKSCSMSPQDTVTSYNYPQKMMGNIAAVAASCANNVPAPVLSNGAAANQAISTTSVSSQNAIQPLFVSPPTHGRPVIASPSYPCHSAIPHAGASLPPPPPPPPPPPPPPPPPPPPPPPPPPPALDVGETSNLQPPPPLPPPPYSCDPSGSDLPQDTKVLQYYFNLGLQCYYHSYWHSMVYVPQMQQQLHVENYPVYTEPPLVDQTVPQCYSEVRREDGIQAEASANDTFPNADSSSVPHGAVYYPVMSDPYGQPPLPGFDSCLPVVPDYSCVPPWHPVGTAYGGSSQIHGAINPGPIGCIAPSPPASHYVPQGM
Summary of the method: (§1)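 Global-median-normalised Spectronaut label-free quantities were compared by unpaired t-test, and values are average log2 ratios of fragment over vehicle. Only proteins with ≥2 unique peptides were used. HEK293T lysate (495 µg per sample) was treated in triplicate with fragment at 200 µM or vehicle for 3 h and then with Biotin-Ahx-Ub-VS at 0.5 µM final for 1 h. Labelled DUBs were then NeutrAvidin-enriched, digested with LysC and trypsin, and run by diaPASEF LC-MS/MS.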

[2] = target: ATXN3 (UniProt P54252)
Summary of the method: as §1

[3] = target: T2, BAP1 (UniProt Q92560)
T2 sequence (whole entry): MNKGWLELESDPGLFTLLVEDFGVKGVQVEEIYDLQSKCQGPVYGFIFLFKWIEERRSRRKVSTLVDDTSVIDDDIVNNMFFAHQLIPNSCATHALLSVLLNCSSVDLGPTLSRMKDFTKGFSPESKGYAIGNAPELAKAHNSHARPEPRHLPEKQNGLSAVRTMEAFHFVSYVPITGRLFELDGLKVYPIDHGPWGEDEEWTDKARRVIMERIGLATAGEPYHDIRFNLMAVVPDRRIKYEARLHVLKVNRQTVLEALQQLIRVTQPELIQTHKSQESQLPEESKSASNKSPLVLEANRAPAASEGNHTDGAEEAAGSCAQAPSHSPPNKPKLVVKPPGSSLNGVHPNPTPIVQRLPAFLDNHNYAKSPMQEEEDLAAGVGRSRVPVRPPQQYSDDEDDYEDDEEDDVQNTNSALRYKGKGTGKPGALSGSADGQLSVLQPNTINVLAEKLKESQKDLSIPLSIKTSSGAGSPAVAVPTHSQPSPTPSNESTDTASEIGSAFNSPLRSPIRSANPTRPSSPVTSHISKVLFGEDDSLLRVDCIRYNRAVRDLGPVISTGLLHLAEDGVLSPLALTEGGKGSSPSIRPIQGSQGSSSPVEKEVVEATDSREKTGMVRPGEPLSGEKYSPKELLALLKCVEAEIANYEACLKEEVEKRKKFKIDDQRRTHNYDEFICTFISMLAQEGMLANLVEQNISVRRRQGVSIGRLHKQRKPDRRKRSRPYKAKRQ
Summary of the method: as §1

[4] = target: EIF3F (UniProt O00303)
Summary of the method: as §1

[5] = target: EIF3H (UniProt O15372)
Summary of the method: as §1

[6] = target: T3, FAM105A (UniProt Q9NUU6)
T3 sequence (whole entry): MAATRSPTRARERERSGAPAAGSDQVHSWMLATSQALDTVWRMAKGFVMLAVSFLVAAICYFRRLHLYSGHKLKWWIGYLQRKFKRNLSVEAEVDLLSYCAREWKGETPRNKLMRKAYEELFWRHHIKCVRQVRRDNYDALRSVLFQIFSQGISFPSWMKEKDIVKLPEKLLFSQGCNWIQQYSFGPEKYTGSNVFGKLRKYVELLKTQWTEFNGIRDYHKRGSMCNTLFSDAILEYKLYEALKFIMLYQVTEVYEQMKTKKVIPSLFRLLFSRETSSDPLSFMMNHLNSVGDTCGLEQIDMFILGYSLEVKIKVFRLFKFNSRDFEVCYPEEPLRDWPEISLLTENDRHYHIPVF
Summary of the method: as §1

[7] = target: OTUB1 (UniProt Q96FW1)
Summary of the method: as §1

[8] = target: T4, OTUD4 (UniProt Q01804)
T4 sequence (whole entry): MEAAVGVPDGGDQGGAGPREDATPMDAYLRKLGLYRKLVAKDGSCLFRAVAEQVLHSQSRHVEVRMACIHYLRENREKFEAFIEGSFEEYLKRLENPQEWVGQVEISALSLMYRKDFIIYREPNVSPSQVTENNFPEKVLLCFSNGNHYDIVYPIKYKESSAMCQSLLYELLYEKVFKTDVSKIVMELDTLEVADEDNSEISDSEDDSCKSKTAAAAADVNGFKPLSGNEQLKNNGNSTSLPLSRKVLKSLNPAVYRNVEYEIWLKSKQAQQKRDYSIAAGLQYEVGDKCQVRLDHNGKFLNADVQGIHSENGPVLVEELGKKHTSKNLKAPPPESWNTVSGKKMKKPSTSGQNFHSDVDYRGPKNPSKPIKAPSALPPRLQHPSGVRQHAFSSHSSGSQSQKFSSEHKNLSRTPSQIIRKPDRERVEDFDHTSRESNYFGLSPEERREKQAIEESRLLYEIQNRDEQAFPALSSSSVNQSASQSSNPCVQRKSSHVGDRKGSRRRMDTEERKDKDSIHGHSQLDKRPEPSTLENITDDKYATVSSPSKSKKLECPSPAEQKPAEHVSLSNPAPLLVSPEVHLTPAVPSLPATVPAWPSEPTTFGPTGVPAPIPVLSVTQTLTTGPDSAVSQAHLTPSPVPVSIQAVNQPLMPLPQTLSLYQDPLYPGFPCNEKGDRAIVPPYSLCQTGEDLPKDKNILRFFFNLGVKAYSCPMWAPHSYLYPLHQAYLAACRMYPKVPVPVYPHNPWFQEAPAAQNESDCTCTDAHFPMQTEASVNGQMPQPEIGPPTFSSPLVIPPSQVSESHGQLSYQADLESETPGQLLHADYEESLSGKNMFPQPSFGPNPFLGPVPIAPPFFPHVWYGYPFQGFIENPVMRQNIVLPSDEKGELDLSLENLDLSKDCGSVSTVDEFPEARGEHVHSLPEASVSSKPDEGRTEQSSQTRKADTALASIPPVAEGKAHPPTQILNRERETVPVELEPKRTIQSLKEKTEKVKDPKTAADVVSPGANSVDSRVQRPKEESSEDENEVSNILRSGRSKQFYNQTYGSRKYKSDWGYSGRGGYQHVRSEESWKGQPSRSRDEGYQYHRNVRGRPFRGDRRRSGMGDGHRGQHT
Summary of the method: as §1

[9] = target: T5, OTUD5 (UniProt Q96G74)
T5 sequence (whole entry): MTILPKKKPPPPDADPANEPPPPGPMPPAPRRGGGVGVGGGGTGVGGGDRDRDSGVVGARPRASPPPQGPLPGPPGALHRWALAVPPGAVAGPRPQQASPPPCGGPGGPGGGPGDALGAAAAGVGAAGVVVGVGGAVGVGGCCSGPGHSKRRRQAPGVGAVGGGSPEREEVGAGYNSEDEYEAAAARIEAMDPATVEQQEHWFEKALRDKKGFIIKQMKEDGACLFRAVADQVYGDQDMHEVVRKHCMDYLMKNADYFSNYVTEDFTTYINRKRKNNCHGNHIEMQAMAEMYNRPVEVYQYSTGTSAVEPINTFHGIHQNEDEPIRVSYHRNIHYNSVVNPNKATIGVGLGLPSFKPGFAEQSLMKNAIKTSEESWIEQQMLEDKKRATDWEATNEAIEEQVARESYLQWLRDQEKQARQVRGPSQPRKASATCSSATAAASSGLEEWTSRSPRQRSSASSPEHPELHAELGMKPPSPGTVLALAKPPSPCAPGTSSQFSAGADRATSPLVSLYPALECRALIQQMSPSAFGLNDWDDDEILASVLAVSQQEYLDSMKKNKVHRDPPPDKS
Summary of the method: as §1

Measured: log2 ratio of Biotin-Ahx-Ub-VS probe labelling

Chain of OTUB1 (Q96FW1 whole entry): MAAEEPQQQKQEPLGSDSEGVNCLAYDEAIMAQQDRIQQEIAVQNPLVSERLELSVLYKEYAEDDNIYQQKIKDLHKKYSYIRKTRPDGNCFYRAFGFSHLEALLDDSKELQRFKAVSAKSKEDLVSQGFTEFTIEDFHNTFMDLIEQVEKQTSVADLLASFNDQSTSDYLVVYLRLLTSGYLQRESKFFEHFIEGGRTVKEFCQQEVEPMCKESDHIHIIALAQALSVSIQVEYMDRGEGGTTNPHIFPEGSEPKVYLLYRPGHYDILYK
Chain of ATXN3 (P54252 whole entry): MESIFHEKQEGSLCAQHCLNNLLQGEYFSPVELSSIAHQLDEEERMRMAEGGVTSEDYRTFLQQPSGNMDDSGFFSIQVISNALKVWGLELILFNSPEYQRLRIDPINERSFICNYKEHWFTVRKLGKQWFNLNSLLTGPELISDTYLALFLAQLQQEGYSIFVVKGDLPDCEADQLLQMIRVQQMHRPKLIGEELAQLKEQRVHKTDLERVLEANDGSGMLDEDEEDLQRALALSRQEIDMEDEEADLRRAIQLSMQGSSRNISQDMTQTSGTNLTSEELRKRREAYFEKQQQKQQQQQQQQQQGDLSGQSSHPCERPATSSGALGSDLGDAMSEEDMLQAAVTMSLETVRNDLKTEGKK
Chain of EIF3H (O15372 whole entry): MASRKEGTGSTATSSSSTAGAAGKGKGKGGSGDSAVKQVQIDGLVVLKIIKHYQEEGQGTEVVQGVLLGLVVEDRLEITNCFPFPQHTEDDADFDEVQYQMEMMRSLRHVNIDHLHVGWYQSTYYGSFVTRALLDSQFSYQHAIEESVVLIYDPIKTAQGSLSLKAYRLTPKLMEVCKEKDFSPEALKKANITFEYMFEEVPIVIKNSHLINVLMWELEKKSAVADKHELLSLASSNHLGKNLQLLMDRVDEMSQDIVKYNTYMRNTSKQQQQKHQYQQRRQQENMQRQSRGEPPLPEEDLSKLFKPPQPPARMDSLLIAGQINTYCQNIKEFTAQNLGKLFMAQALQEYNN
Chain of EIF3F (O00303 whole entry): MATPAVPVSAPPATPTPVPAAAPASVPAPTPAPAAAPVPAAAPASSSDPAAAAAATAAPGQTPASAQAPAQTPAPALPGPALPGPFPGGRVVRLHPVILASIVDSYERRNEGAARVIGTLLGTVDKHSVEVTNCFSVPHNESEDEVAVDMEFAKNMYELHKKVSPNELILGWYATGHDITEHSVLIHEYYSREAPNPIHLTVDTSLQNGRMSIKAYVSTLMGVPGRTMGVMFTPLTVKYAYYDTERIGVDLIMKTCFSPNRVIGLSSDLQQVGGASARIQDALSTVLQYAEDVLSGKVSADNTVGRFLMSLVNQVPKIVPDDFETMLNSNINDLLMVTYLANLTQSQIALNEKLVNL

O=C(CCl)N1CCN(C(=O)N2CCCCC2)CC1
inactive: [4] -0.507 | [5] 0.266 | [6] -0.215 | [7] -0.524 | [8] -0.638
active: [1] -1.37 | [2] -1.81 | [3] -1.46 | [9] -1.13

From the supplement of paper PMC11732987, “Enantioselective OTUD7B fragment discovery through chemoproteomics screening and high-throughput optimisation” (Communications Chemistry, 2025)
